High-throughput results (PubChem)
PLK1 PBD inh – PLK1 (human) polo-box domain binding inhibition; P53350; Plk1 PBD binding of FITC phosphopeptide, fluorescence polarization; Potency, µM, without a hit: max response, negative = inhibition, actives largely listed as inhibitors; 360,000 tested, 2.8% active; AID 720504; further: potency means the concentration at half of the fitted maximal effect; series mostly up to about 57 µM; on the % scale 0 is the no-effect control and ±100 the full control effect; nearly all actives have a fitted effect of over 65% in size
JMJD2A Tudor inh – inhibitors of human JMJD2A Tudor domain. O75164. AlphaScreen JMJD2A-Tudor / H3K4me3 peptide binding. Potency, µM (highest dose often 114 µM), without a hit: at the highest dose activity change, negative = inhibition, actives largely listed as inhibitors. 390,000 tested, 4.4% active; further: potency means the concentration at half of the fitted maximal effect; on the % scale 0 is the no-effect control and ±100 the full control effect; nearly all actives have a fitted effect of over 50% in size
PI5P4K alpha inh – blocks human PI5P4K alpha kinase activity. P48426. PI5P4Kalpha enzyme, ADP-Glo luminescence, 60 min; active compounds read low. max response, %. 330,000 tested, 1.2% active. AID 652105; active means max response of -50% or lower; inconclusive means between -30% and -50%; inactive means -30% or higher; further: value at the top dose of about 77 µM; on the % scale 0 is the no-effect control and ±100 the full control effect
Target sequence (P48426 whole entry, looked up): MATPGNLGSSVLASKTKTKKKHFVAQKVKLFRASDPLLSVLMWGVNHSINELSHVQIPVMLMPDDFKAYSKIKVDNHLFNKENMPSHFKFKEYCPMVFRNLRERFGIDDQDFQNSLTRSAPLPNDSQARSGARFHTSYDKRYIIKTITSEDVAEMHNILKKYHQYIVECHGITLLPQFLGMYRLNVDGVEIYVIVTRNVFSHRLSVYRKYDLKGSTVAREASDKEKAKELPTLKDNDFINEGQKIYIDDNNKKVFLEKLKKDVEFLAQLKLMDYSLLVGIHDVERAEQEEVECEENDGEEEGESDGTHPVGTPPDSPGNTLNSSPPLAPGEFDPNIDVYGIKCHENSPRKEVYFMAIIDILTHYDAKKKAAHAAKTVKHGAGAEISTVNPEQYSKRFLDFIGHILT
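qHTS, 1536-well: enzyme/substrate mix, compound by pin tool, 5 microM ATP final; RT 60 min; ADP-Glo reagents 1 (45 min) then 2 (30 min); luminescence.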
HP1b binding inh – inhibitors of HP1-beta chromodomain binding to methylated histone tails. AlphaScreen HP1-beta / biotin-H3K9me3 peptide binding. Potency, µM (doses to about 114 µM), without a hit: at the top dose activity change, negative = inhibition, most hits filed as inhibitors. 390,000 tested, 0.56% active; further: potency means the concentration at half of the fitted maximal effect; nearly all actives have a fitted effect of over 70% in size
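HP1-beta protein (50 nM final) preincubated 30 min at room temperature with biotinylated H3(1-18)K9me3 peptide (50 nM) in PBS pH 7.4, 0.01% Tween-20, then compound added for 30 min. AlphaScreen streptavidin donor/nickel chelate acceptor beads (10 ug/mL final), 30 min dark, luminescence read.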
G9a block – G9a (human) methyltransferase inhibition. Q96KQ7. G9a H3K9 monomethylation, AlphaScreen, 2 h. Potency, µM (top dose mostly 102 µM), for inactives: at the top dose activity, negative = inhibition, actives largely listed as inhibitors. 350,000 tested, 8.8% active; further: potency means the concentration at half of the fitted maximal effect; on the % scale 0 is the no-effect control and ±100 the full control effect; nearly all actives have a fitted effect of over 75% in size
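Quantitative HTS format: methyltransferase activity on a biotin-tagged H3K9 peptide is measured by AlphaScreen, using a rabbit anti-monomethyl-H3K9 antibody with streptavidin donor and anti-IgG acceptor beads. Final levels are 20 nM enzyme, 500 nM peptide, 20 uM SAM; 2 h RT.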
BAZ2B inh – blocks human BAZ2B; Potency, µM (doses to about 114 µM), inactives show at the top dose activity change, negative = inhibition, most hits filed as inhibitors; AID 504333; 360,000 tested, 4.4% active; AlphaScreen BAZ2B-H3K14Ac peptide displacement; Q9UIF8; further: potency means the concentration at half of the fitted maximal effect; on the % scale 0 is the no-effect control and ±100 the full control effect; nearly all actives have a fitted effect of over 60% in size
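Complex of BAZ2B and biotin-H3K14Ac (50 nM apiece) forms over 30 min at RT, then faces library compounds up to 110 uM for another 30 min; AlphaScreen beads added, 20 min dark incubation, luminescence read.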
* = called active by the depositor; ? = inconclusive; nt = no result given; [ ] = dose if it differs, or a comment. Most compounds without a hit are left out; they make up all but 12% or so of the library. Unless noted, the call rests on the fitted dose curve; in most records, active means well fitted curve in the direction sought with a large enough effect; inconclusive means small, poorly fitted or top-dose-only effect, or another doubt; inactive means no such curve, though single readings can be large; an effect the other way counts as inactive or inconclusive.

SMILES	PLK1 PBD inh	JMJD2A Tudor inh	PI5P4K alpha inh	HP1b binding inh	G9a block	BAZ2B inh
S=c1[nH]nc2sc3ccccc3n12	-28.0%	1.12µM*	-19.7	-30.7%	nt	nt
Cc1ccc(-n2nc(C)c3c(C(=O)NCCc4ccccc4)cc(C)nc32)cc1	nt	-14.2%	nt	2.9%	-3.2%[59 µM]	12.5%[57.1 µM]
C=CCn1c(=O)c2c(nc(-c3ccc(S(=O)(=O)O)cc3)n2C)n(C)c1=O	-2.7%	?	-22.2	19.8%	11.9µM*	nt
Cc1ccc(C(C(=O)NCC2CCCO2)N(Cc2ccccc2)C(=O)c2ccc(-c3ccccc3)[nH]2)o1 (configuration not stated)	3.6%	?	0.9	-19.5%	-5.6%[59 µM]	39.8µM*
N#C/C(=C/c1cn(Cc2ccc(F)cc2)c2ccccc12)C(=O)Nc1cccc(Cl)c1	nt	-6.2%	nt	27.2%	3.6%[59 µM]	3.2%
Cc1ccc(Cn2c(S(=O)(=O)O)nc3ccccc32)cc1	23.8µM*	-23.7%	-23.0	-9.1%	-12.6%[59 µM]	-38.4%
COc1cccc(OCCOc2ccc(/C=C3\C(=N)N4N=C(S(C)(=O)=O)SC4=NC3=O)cc2OC)c1	?	56.2µM*	-13.8	-2.9%	39.8µM*	79.4µM*
O=C(O)c1cccc(-c2ccc(/C=c3/sc4nc5ccccc5n4c3=O)o2)c1	0.5%	22.4µM*	?	?	7.94µM*	25.1µM*
Cc1[nH]c(=S)sc1Cc1ccc(F)cc1	?	39.8µM*	-19.3	-7.1%	2µM*	-33.5%
O=C1Nc2ccc(C(=O)O)c(O)c2C1=O	-4.8%	56.2µM*	?	-0.9%	nt	nt
CCOC(=O)N/N=C/c1cc(C)n(-c2ccccc2)c1C	-7.2%	-31.4%	-2.2	4.5%	?	-28.8%
Nc1cc2c(cc1[N+](=O)[O-])-c1ccccc1C2=NO	1.5%	28.2µM*	0.8	?	nt	nt
CC1Cc2ccccc2N1C(=O)c1ccc(N2CCCC2)c([N+](=O)[O-])c1 (configuration not stated)	-19.3%	44.7µM*	-0.9	-14.9%	?	25.1µM*
COC(=O)CN1C(=O)CSc2ccc(S(=O)(=O)N3CCOCC3)cc21	nt	1.7%	nt	54.2%	?	0.0%
O=C(NCCc1ccccc1)c1ccc(-c2ccccc2C(F)(F)F)o1	-16.8%	24.6%	-29.6	37.0%	50.1µM*	-3.5%
COC(=O)/C=C/c1cnc[nH]1	-18.6%	?	-4.3	61.6%	?	-11.7%[57.1 µM]
NC(N)=NCCC[C@H](NC(=O)CNC(=O)c1ccccc1)C(=O)Nc1cc(C(F)(F)F)ccc1Cl	nt	-30.1%	nt	nt	nt	nt
CCc1ccc2c(c1)NC(c1ccc(C)cc1)=NC(c1cccs1)=N2	nt	44.7µM*	nt	?	12.6µM*	25.1µM*
Clc1ccc(C2=NNC(=NCc3ccc4c(c3)OCO4)SC2)cc1	16.8µM*	?	-14.9	-37.3%	28.2µM*	-35.3%
O=S(c1ccccc1O)S(=O)c1ccccc1O (configuration not stated)	0.597µM*	0.794µM*	-82.8*	3.55µM*	nt	nt
CN1OC[C@@H]2CN(S(=O)(=O)c3cccc(C(F)(F)F)c3)[C@H](c3ccc(-c4cccnc4)cc3)C[C@@H]21	-16.5%	nt	3.5	nt	nt	nt
CC1CCCN(CC(O)COC(c2ccccc2)c2ccccc2)C1 (configuration not stated)	-0.7%	-0.7%	0.7	38.6%	-6.0%	-15.2%
CC(N)=NCCCC(N)C(=O)O (configuration not stated)	nt	nt	nt	nt	23.2%[12.7 µM]	nt
CC(C)(C)c1ccc(Cc2n[nH]c(=S)[nH]c2=O)cc1	-13.1%	-8.4%	?	35.9%	23.1%[2.33 µM]	1.8%
CCCCN1CCC(n2c(=O)[nH]c3ccccc32)CC1	nt	nt	nt	nt	9.47µM*	nt
Cc1ccc(-n2c(SCC(N)=O)nnc2-c2ccccn2)cc1	-8.9%	?	-0.5	36.1%	11.3%[12.7 µM]	25.1µM*
